A selection: hits, their analogues and other compounds. The true share with any hit is near 8.1%.
Hedgehog inh – Hedgehog pathway signaling inhibitors, primary screen, luminescence, Shh-LIGHT2 cells, Gli-luciferase. Shh-LIGHT2 Gli-luciferase reporter, 30 h. inhibition, % (no concentration beside the values). hit rate 2.1% among 22,000. AID 2313, 2010;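 active = mean inhibition across valid replicates above about 65%, limit read from the data; inconclusive = mean under the limit, yet half or more replicates past it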;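 note: pathway switched on by Shh-conditioned medium diluted 1 in 25 in low serum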
MITF inh – inhibitors of MITF, primary screen, MITF inhibitor project, cell-based, luminescence | TRPM1 promoter luciferase, 24 h | inhibition, % (no concentration beside the values) | hit rate 0.28% among 37,000 | AID 2240, 2010; in the data active = inhibition above about 85%; inconclusive = no clear call, values can overlap the other calls; inactive = below about 68%;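 note: human melanocyte line stably carrying TRPM1 promoter luciferase reporter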
NOMO-1 viab – NOMO-1 AML cell viability reduction, primary screen, STK33 inhibitor project, CellTiter-Glo luminescence; NOMO-1 AML viability, 72 h; inhibition, % (test concentration not listed); hit rate 7.5% among 37,000; AID 2330, 2010; in the data active = inhibition above about 80%; inconclusive = no clear call, values can overlap the other calls
PD-1 reversal – activators reversing PD-1 mediated T-cell inhibition, primary screen, luminescence, primary human CD4 T cells, PD-L1 beads. CellTiter-Glo 96 h. activation, % (no concentration beside the values). 29,000 tested, under 10 active. AID 2316, 2010; call rule not given here;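 note: 0% = median vehicle wells and 100% = positive control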
* marks the source's active call; other numbers are inactive results.

Results for Oc1ccccc1CNCc1ccccn1 ?
MITF inh: -4; NOMO-1 viab: 115*; PD-1 reversal: -3

What do the screens show for `COc1ccc(S(=O)(=O)Nc2cccc3c2O[C@@H](CN(C)S(=O)(=O)c2ccccc2)[C@@H](C)CN([C@H](C)CO)C3=O)cc1`?
Hedgehog inh: 12; MITF inh: 7; NOMO-1 viab: 7; PD-1 reversal: 0

How did C[C@@H]1CN([C@@H](C)CO)C(=O)Cc2cc(N(C)C)ccc2O[C@@H]1CN(C)CC1CC1 do in these assays?
MITF inh: 16; NOMO-1 viab: 14; PD-1 reversal: 0

Results for C[C@@H]1CN([C@@H](C)CO)C(=O)c2cccc(NC(=O)NC3CCCCC3)c2O[C@@H]1CN(C)Cc1ccc(Oc2ccccc2)cc1 ?
Hedgehog inh: 43; MITF inh: 5; NOMO-1 viab: 85*; PD-1 reversal: -5

Results for CC(C)c1ccc(OCC(=O)Nc2ccccc2-c2nc3ccccc3s2)cc1 ?
MITF inh: -9; NOMO-1 viab: 23; PD-1 reversal: -1

How did COc1ccc(CN(C)C[C@@H]2Oc3ccc(NC(=O)Nc4ccc(F)cc4)cc3C(=O)N([C@H](C)CO)C[C@@H]2C)cc1 do in these assays?
Hedgehog inh: 17; MITF inh: -2; NOMO-1 viab: -8; PD-1 reversal: -1

What do the screens show for `C[C@H](CO)N1C[C@H](C)[C@H](CN(C)Cc2ccc(C(=O)Nc3ccccc3N)cc2)Oc2ccc(NC(=O)C3CCCCC3)cc2CC1=O`?
MITF inh: 15; NOMO-1 viab: 141*; PD-1 reversal: -3

What do the screens show for `C[C@H]1CN([C@@H](C)CO)C(=O)c2cc(NS(=O)(=O)c3ccc(Cl)cc3)ccc2O[C@@H]1CN(C)Cc1ccc(-c2ccccc2)cc1`?
MITF inh: -4; NOMO-1 viab: 38

What do the screens show for `CC(C)(C)c1ccccc1OCC(=O)Nc1cccc2ccccc12`?
Hedgehog inh: 20; MITF inh: 27; NOMO-1 viab: 92*; PD-1 reversal: -1

Results for C[C@H]1CN([C@@H](C)CO)C(=O)Cc2cc(NS(=O)(=O)c3ccc(F)cc3)ccc2O[C@H]1CN(C)Cc1ccc(Oc2ccccc2)cc1 ?
Hedgehog inh: 16; MITF inh: 20; NOMO-1 viab: 122*; PD-1 reversal: 0

Results for Cc1ccnc(NC(c2cccc(Cl)c2)c2ccc3ccc(C)nc3c2O)c1 (stereo unspecified) ?
MITF inh: 56; NOMO-1 viab: 118*

What do the screens show for `C[C@@H]1CN([C@@H](C)CO)C(=O)Cc2cc(NS(=O)(=O)c3ccc(F)cc3)ccc2O[C@@H]1CN(C)Cc1ccc(Cl)c(Cl)c1`?
Hedgehog inh: 18; MITF inh: 3; NOMO-1 viab: 96*

Results for Cc1ccc(S(=O)(=O)Nc2cccc3c2O[C@@H](CN(C)Cc2ccc(C(=O)Nc4ccccc4N)cc2)[C@@H](C)CN([C@@H](C)CO)C3=O)cc1 ?
MITF inh: 30; NOMO-1 viab: 134*; PD-1 reversal: -1

How did C[C@@H]1CN([C@H](C)CO)C(=O)c2cccc(NC(=O)c3nc4ccccc4s3)c2O[C@H]1CN(C)S(=O)(=O)c1ccccc1 do in these assays?
Hedgehog inh: inconclusive; MITF inh: 9; NOMO-1 viab: 47

How did C[C@@H]1O[C@@H](O[C@H]2[C@H](O)[C@@H](O)[C@H](O[C@H]3[C@H](O[C@H]4CC[C@@]5(C)C(=CC[C@H]6C7C[C@@H]8O[C@]9(CC[C@@](C)(CO[C@@H]%10O[C@H](CO)[C@@H](O)[C@H](O)[C@H]%10O)O9)[C@H](C)C8[C@@]7(C)CCC65)C4)O[C@H](CO)[C@@H](O)[C@@H]3O)O[C@@H]2CO)[C@H](O)[C@H](O)[C@H]1O (stereo partly specified) do in these assays?
Hedgehog inh: 97*

What do the screens show for `C[C@H]1CN([C@@H](C)CO)C(=O)c2cccc(NC(=O)Nc3ccc(F)cc3)c2O[C@@H]1CN(C)Cc1ccc(C(=O)Nc2ccccc2N)cc1`?
MITF inh: -6; NOMO-1 viab: 140*; PD-1 reversal: -1

What do the screens show for `C[C@H](CO)N1C[C@H](C)[C@@H](CN(C)Cc2ccc(Oc3ccccc3)cc2)Oc2ccc(NC(=O)Nc3ccc(C(F)(F)F)cc3)cc2C1=O`?
Hedgehog inh: -9; MITF inh: -9; NOMO-1 viab: 128*

Results for Cc1cc(O)c2c(c1)C(=O)C13C(C2=O)C(=O)C2C(O)C1C1C(O)C3C(=O)C3C(=O)c4c(O)cc(C)cc4C(=O)C321 (stereo unspecified) ?
Hedgehog inh: -29; MITF inh: 72; NOMO-1 viab: 110*; PD-1 reversal: -1

How did C[C@@H]1CN([C@H](C)CO)C(=O)c2cc(NC(=O)Nc3ccc(C(F)(F)F)cc3)ccc2O[C@H]1CN(C)C(=O)Nc1ccc2c(c1)OCO2 do in these assays?
MITF inh: 0; NOMO-1 viab: 19; PD-1 reversal: 4

What do the screens show for `COc1cccc2c1C(c1ccc3c(c1O)C(=O)CC(C)C3O)OC2=O` (stereo unspecified)?
Hedgehog inh: 1; MITF inh: -7; NOMO-1 viab: 5; PD-1 reversal: 1

What do the screens show for `C[C@H]1CN([C@@H](C)CO)C(=O)c2cc(NC(=O)Nc3ccc(C(F)(F)F)cc3)ccc2O[C@H]1CN(C)Cc1ccc(Oc2ccccc2)cc1`?
Hedgehog inh: 30; MITF inh: 10; NOMO-1 viab: 83*; PD-1 reversal: -5

What do the screens show for `Cc1cc(N(CC(=O)Nc2ccccc2-c2ccccc2)S(C)(=O)=O)ccc1Br`?
MITF inh: -22; NOMO-1 viab: 48; PD-1 reversal: -1

What do the screens show for `C[C@H]1CN([C@@H](C)CO)C(=O)c2cc(NC(=O)C3CCCCC3)ccc2O[C@H]1CN(C)Cc1ccc(Oc2ccccc2)cc1`?
Hedgehog inh: 1; MITF inh: 22; NOMO-1 viab: 42; PD-1 reversal: -4

What do the screens show for `O=C1c2ccccc2O[C@@H](c2ccc(Cl)cc2)[C@@H]1O`?
Hedgehog inh: -35; MITF inh: -3; NOMO-1 viab: 114*; PD-1 reversal: -3

Results for COc1ccc(C(c2ccc3cccnc3c2O)N2CCOCC2)cc1 (stereo unspecified) ?
Hedgehog inh: 68*; MITF inh: 51; NOMO-1 viab: 118*; PD-1 reversal: -7

Results for Cc1ccc2[nH]c(=O)c(CN(C)S(C)(=O)=O)cc2c1 ?
MITF inh: -5; NOMO-1 viab: 20; PD-1 reversal: 2

What do the screens show for `C[C@H](CO)N1C[C@H](C)[C@H](CN(C)C(=O)Nc2ccc(F)cc2)Oc2ccc(NC(=O)Nc3ccc(C(F)(F)F)cc3)cc2C1=O`?
Hedgehog inh: 69*; MITF inh: 49; NOMO-1 viab: 112*; PD-1 reversal: -3

What do the screens show for `CSc1ccc(C(Nc2cc(C)ccn2)c2ccc3ccc(C)nc3c2O)cc1` (stereo unspecified)?
MITF inh: 35; NOMO-1 viab: 40

How did C[C@@H]1CCCCO[C@@H](CN(C)Cc2ccc3c(c2)OCO3)[C@@H](C)CN([C@H](C)CO)C(=O)c2cc(NC(=O)Nc3ccc(F)cc3)ccc2O1 do in these assays?
MITF inh: 14; NOMO-1 viab: 16; PD-1 reversal: 1

How did C[C@@H]1CCCCO[C@H](CN(C)Cc2ccc(Cl)c(Cl)c2)[C@@H](C)CN([C@H](C)CO)C(=O)c2cc(NC(=O)Nc3ccccc3)ccc2O1 do in these assays?
Hedgehog inh: 42; MITF inh: 28; NOMO-1 viab: inconclusive; PD-1 reversal: -4

How did Cc1ccc(-c2cc(C(F)F)n3ncc(C(=O)N4CCCCC4c4cccnc4)c3n2)cc1 (stereo unspecified) do in these assays?
MITF inh: 29; NOMO-1 viab: 54; PD-1 reversal: -5

Assay outcomes as filed in PubChem.
